# Measured values as given in PubChem BioAssay (EPA / NIEHS).
# Inconclusive results are not listed. Active and inactive are the calls of the source. The calls were made as follows, unless noted: active = hit-call score of the fitted dose curve at least 0.9, where 1 is the maximum; inactive = score below 0.9.
# Assays:
# [1] = CCTE_Shafer_MEA_acute_spike_number: CCTE's Neural Acute Assay for Total Number of Spikes, Shafer Lab (AID 2284008);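 as to AC50: curve fitted for decrease in spike count so AC50 reflects inhibitors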
# Outline: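 Using an adaptive detector set to 8x rms noise, spikes were counted in 40-min windows before and after compound addition (0.03-40 uM) to rat cortical networks at 37 C; the well-level change from baseline was analysed relative to DMSO.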
# [2] = CCTE_Shafer_MEA_acute_firing_rate_mean: CCTE's Neural Acute Assay for Mean Firing Rate, Shafer Lab (AID 2284009);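 also: analyzed for loss of signal so actives lower firing rate relative to DMSO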
# Outline: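 Read-out: well-mean spike rate (spikes/recording length/electrodes), % change from 40 min pre-dose baseline to 40 min with compound. Rat cortical cultures, DIV 13 or 15, 37 C; 0.03-40 uM; DMSO as negative control.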
# [3] = CCTE_Harrill_HTTr_Viability_MCF7: CCTE's 6-hour Cell Viability Assessment for the High-Throughput Transcriptomics (HTTr) Platform, in MCF-7 cells cultured in DMEM + 10% fetal bovine serum, Harrill Lab (AID 2284010)
# Outline: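 Membrane integrity was scored by high-content imaging of propidium iodide dye exclusion after a 6 h exposure across an eight-point dilution series. Data were fitted bidirectionally relative to DMSO as negative control and baseline.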
# [4] = CCTE_Harrill_HTTr_CellCount_MCF7: CCTE's Cell Proliferation Assessment for the High-Throughput Transcriptomics (HTTr) Platform, Harrill Lab (AID 2284012; active = hit-call score of the fitted dose curve at least 0.9, where 1 is the maximum;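 also: cells exposed to compound for six hours; intended direction is loss of nuclei count meaning fewer cells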)
# Outline: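 MCF-7 cells were exposed for 6 h to an eight-point dilution series; Hoechst-labeled nuclei were counted by high content imaging. Curves were fitted bidirectionally against DMSO as negative control and baseline, with signal loss indicating reduced cell count.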
# [5] = CCTE_Shafer_MEA_acute_burst_number: CCTE's Neural Acute Assay for Single-Electrode Bursts, Shafer Lab (AID 2284013)
# Outline: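 Rat cortical cultures, DIV 13/15; 40 min baseline, then 40 min with compound 0.03-40 uM, 37 C. Spikes: 300-5000 Hz band-pass, threshold 8x rms noise. Readout = % change in single-electrode bursts vs baseline, loss-of-signal fit.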
# [6] = CCTE_Shafer_MEA_acute_burst_duration_mean: CCTE's Neural Acute Assay for Mean Burst Duration, Shafer Lab (AID 2284014);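 also: hits are decreases in mean burst duration relative to DMSO controls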
# Outline: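 Primary rat cortical neurons on 16-electrode MEA wells, treated on DIV 13 or 15 with compound (0.03-40 uM; ≥3 wells each). 40-min baseline and 40-min exposure recordings at 37 C; percent change in mean burst duration per well versus DMSO.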
# [7] = CCTE_Shafer_MEA_acute_per_burst_spike_number_mean: CCTE's Neural Acute Assay for Average Number of Spikes Per Burst, Shafer Lab (AID 2284015);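 also: hits are decreases in mean spikes per burst versus baseline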
# Outline: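 We recorded spontaneous network firing of rat cortical neurons for 40 min before and 40 min during exposure to compound at 0.03-40 uM, at 37 C. Spikes were detected adaptively at 8x rms noise, and the change in average spikes per burst was fitted against DMSO.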
# [8] = CCTE_Shafer_MEA_acute_burst_percentage_std: CCTE's Neural Acute Assay for Standard Deviation of Burst Percentage, Shafer Lab (AID 2284018);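 also: fitted in the negative direction so actives lower burst percentage SD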
# Outline: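 Primary rat cortical neurons on 16-electrode MEA wells were recorded 40 min at baseline (DIV 13 or 15), then 40 min after compound (0.03-40 uM), at 37 C. Well value is SD across electrodes of spikes-in-bursts/total spikes; endpoint is percent change, DMSO-referenced.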
# [9] = CCTE_Shafer_MEA_acute_per_network_burst_spike_number_mean: CCTE's Neural Acute Assay for Average Number of Spikes in a Network Burst, Shafer Lab (AID 2284019)
# Outline: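 Primary rat cortical neurons on 16-electrode MEA wells, DIV 13 or 15, 37 C; 40-min baseline then 40-min recording with compound (0.03-40 uM). Spikes per network burst (total spikes/number of bursts) expressed as percent change from baseline, DMSO reference.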
# [10] = CCTE_Shafer_MEA_acute_per_network_burst_spike_number_std: CCTE's Neural Acute Assay for Standard Deviation of Number of Spikes in a Network Burst, Shafer Lab (AID 2284020);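 also: fitted for decrease in spike-number SD versus DMSO so actives lower it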
# Outline: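 Primary rat cortical neurons on 48-well MEAs (16 electrodes/well) recorded at DIV 13 or 15: 40-min baseline, then 40 min with compound (0.03-40 uM), 37 C. Value is percent change in SD of spikes per network burst, relative to DMSO.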
# [11] = CCTE_Shafer_MEA_acute_per_network_burst_electrodes_number_mean: CCTE's Neural Acute Assay for Mean Number of Electrodes in a Network Burst, Shafer Lab (AID 2284021);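 also: curves fitted for decreases only so hits reduce electrodes per burst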
# Outline: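 Percent change from baseline in average electrode count per network burst, rat cortical cultures on 48-well MEAs; 40-min recordings each side of exposure, DIV 13 or 15; threshold 8x rms noise; DMSO as negative control.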
# [12] = CCTE_Shafer_MEA_acute_network_burst_percentage: CCTE's Neural Acute Assay for Percentage of Network Bursts, Shafer Lab (AID 2284022);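 also: curves fitted for loss so actives lower network burst percentage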
# Outline: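 On DIV 13 or 15, at least three wells of rat cortical neurons per compound are dosed at 0.03-40 uM. Spontaneous firing is detected at 8x rms noise for 40 min before and after dosing at 37 C. The percent change in network-burst spike share is reported.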
# [13] = CCTE_Shafer_MEA_acute_cross_correlation_area: CCTE's Neural Acute Assay for Area of Cross Correlation, Shafer Lab (AID 2284024);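 also: area under pooled inter-electrode spike cross-correlation near zero lag as percent change from own baseline; curves fitted for loss of cross-correlation area so actives lower synchrony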
# Outline: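 Extracellular recordings from cultured rat cortical neurons measure network synchrony as cross-correlation area; each well's post-compound value (0.03-40 uM, 40 min) is compared with its own 40 min baseline to give percent change.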
# [14] = CCTE_Shafer_MEA_acute_cross_correlation_HWHM: CCTE's Neural Acute Assay for Cross Correlation at Half Width at Half Maximum, Shafer Lab (AID 2284026);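 also: percent change per well from pre-dose baseline in spike cross-correlogram half width; hits are a decrease in cross-correlogram half width relative to DMSO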;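 as to outcome: spontaneous network firing of rat primary cortical neurons on multiwell microelectrode arrays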
# Outline: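 Percent change in cross-correlogram half width at half maximum, narrower meaning more synchrony, was derived per well from paired 40-min recordings before and during exposure to 0.03-40 uM compound in rat cortical cultures at 37 C.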
# [15] = CCTE_Shafer_MEA_acute_synchrony_index: CCTE's Neural Acute Assay for Synchrony, Shafer Lab (AID 2284027);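 also: network synchrony index of spontaneous spiking in primary rat cortical neurons on MEAs; fitted for loss of signal so actives lower synchrony relative to DMSO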
# Outline: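 Primary rat cortical neurons on 16-electrode MEA wells were recorded 40 min at baseline (DIV 13 or 15) and 40 min after compound (0.03-40 uM) at 37 C. Synchrony index (0-1) expressed as percent change from baseline, versus DMSO.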
# [16] = CCTE_Deisenroth_AIME_96WELL_CTox_Active: Cytotoxicity Assessment (CTOX) in CCTE's 96-well Estrogen Receptor Transactivation Assay with AIME metabolic competence (metabolism positive), Deisenroth Lab (AID 2284028; active = hit-call score of the fitted dose curve at least 0.9, where 1 is the maximum)
# Outline: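 Chemicals (0.002–200 uM) were first incubated 2 h with alginate-immobilized phenobarbital/beta-naphthoflavone-induced male rat liver S9; conditioned medium then went onto VM7Luc4E2 cells for 24 h, with viability read by protease-substrate fluorescence, fitted bidirectionally.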
# [17] = CCTE_Deisenroth_AIME_96WELL_CTox_Inactive: Cytotoxicity Assessment (CTOX) in CCTE's 96-well Estrogen Receptor Transactivation Assay without AIME metabolic competence (metabolism negative), Deisenroth Lab (AID 2284029; active = hit-call score of the fitted dose curve at least 0.9, where 1 is the maximum)
# Outline: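 Chemicals (10-point series, 0.002-200 uM) were incubated 2 h with alginate-water microspheres lacking S9. The conditioned medium was then transferred onto VM7Luc4E2 cells for 24 h. Viability was measured by protease-substrate cleavage to a fluorescent probe, with loss of signal fitted bidirectionally; n≥4 experimental replicates.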
# [18] = CCTE_Harrill_HTTr_Apoptosis_MCF7: CCTE's 6-hour Apoptosis Assessment for the High-Throughput Transcriptomics (HTTr) Platform, in MCF-7 cells cultured in DMEM + 10% fetal bovine serum, Harrill Lab (AID 2284011)
# Outline: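 Apoptosis in MCF-7 cells grown in DMEM with 10% fetal bovine serum was scored after a six hour exposure by high content imaging of caspase-3/7 activation (CellEvent Caspase 3/7 Green), with DMSO serving as negative control and baseline.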
# [19] = biological target: Estrogen receptor (Homo sapiens) (UniProt P03372); experiment: CCTE_Deisenroth_AIME_96WELL_LUC_Active: CCTE's 96-well Estrogen Receptor Transactivation Assay with AIME metabolic competence (ERTA luciferase; metabolism positive), Deisenroth Lab (AID 2284023; active = hit-call score of the fitted dose curve at least 0.9, where 1 is the maximum)
# Outline: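 Chemicals pre-incubated 2 h with alginate-immobilized phenobarbital/beta-naphthoflavone-induced male Sprague Dawley rat liver S9, then medium transferred to VM7Luc4E2 cells for 24 h luciferase read-out. 10-point series 0.002 - 200 uM; fitted relative to 17beta-estradiol.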
# [20] = biological target: Estrogen receptor (Homo sapiens) (UniProt P03372); experiment: CCTE_Deisenroth_AIME_96WELL_LUC_Inactive: CCTE's 96-well Estrogen Receptor Transactivation Assay without AIME metabolic competence (ERTA luciferase; metabolism negative), Deisenroth Lab (AID 2284025; active = hit-call score of the fitted dose curve at least 0.9, where 1 is the maximum)
# Outline: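 VM7Luc4E2 breast cells, luciferase read 24 h after dosing with medium pre-incubated 2 h on alginate-water lids (metabolism negative). 10-point series 0.002–200 uM, single technical replicate, n≥4; fit relative to 17beta-estradiol.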
# Chain of Estrogen receptor (Homo sapiens) (P03372 whole entry, looked up): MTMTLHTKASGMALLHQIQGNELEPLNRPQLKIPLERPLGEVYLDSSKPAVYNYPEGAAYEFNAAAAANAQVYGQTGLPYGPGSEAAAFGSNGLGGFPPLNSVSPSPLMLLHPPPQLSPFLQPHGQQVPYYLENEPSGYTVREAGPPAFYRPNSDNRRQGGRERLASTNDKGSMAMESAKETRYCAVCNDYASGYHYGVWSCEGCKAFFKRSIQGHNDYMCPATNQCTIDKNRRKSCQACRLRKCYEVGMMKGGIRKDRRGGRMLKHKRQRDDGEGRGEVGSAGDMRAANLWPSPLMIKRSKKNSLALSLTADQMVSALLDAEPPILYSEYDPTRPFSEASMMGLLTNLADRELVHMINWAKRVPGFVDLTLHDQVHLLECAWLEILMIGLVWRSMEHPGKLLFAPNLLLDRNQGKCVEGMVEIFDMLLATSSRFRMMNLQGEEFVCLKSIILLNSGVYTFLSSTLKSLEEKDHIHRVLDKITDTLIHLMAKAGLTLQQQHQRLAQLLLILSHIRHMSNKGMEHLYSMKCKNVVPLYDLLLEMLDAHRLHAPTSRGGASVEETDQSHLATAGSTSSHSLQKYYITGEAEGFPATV
compound,measurement,setting,value
CC(C)(C)[C@@H](O)[C@@H](Cc1ccc(Cl)cc1)n1cncn1,outcome,[1],inactive
same,outcome,[2],inactive
same,outcome,[3],inactive
same,outcome,[4],inactive
same,outcome,[5],inactive
same,AC50,[6],25.1 µM (active)
same,outcome,[7],inactive
same,outcome,[8],inactive
same,outcome,[9],inactive
same,outcome,[10],inactive
same,outcome,[11],inactive
same,outcome,[12],inactive
same,outcome,[13],inactive
same,outcome,[14],inactive
same,outcome,[15],inactive
CC(C)(c1ccc(O)cc1)c1ccc(O)cc1,AC50,[1],5.7 µM (active)
same,AC50,[2],5.7 µM (active)
same,outcome,[3],inactive
same,outcome,[4],inactive
same,AC50,[5],6.17 µM (active)
same,outcome,[7],inactive
same,outcome,[8],inactive
same,outcome,[9],inactive
same,outcome,[10],inactive
same,outcome,[11],inactive
same,outcome,[12],inactive
same,outcome,[13],inactive
same,AC50,[14],28.6 µM (active)
same,outcome,[15],inactive
same,AC50,[16],125 µM (active)
same,AC50,[17],104 µM (active)
CCCCOCCOCCOCc1cc2c(cc1CCC)OCO2,outcome,[3],inactive
CCOC(=O)NCCOc1ccc(Oc2ccccc2)cc1,outcome,[3],inactive
CCCCC(CC)COC(=O)c1ccccc1C(=O)O (stereo not given),outcome,[3],inactive
CCCOC(=O)NCCCN(C)C,outcome,[3],inactive
O=C(O)C1(C(=O)Nc2ccc(Cl)cc2Cl)CC1,outcome,[3],inactive
same,outcome,[4],inactive
CCCCCOC(=O)COc1cc(N2C(=O)C3=C(CCCC3)C2=O)c(F)cc1Cl,outcome,[3],inactive
same,outcome,[4],inactive
CCCCOC(=O)C(C)Oc1ccc(Oc2ccc(C(F)(F)F)cn2)cc1 (stereo not given),outcome,[3],inactive
CCC(C)OC(=O)N1CCCCC1CCO (stereo not given),outcome,[3],inactive
same,outcome,[18],inactive
COC(=O)c1ccc(I)cc1S(=O)(=O)NC(=O)Nc1nc(C)nc(OC)n1,outcome,[3],inactive
same,outcome,[18],inactive
S=C([S-])NCCNC(=S)[S-].[Mn+2],outcome,[3],inactive
same,outcome,[18],inactive
same,outcome,[4],inactive
CCOC(=O)C(C)Oc1ccc(Oc2nc3ccc(Cl)cc3o2)cc1 (stereo not given),outcome,[3],inactive
c1ccc(Nc2ccccc2)cc1,outcome,[3],inactive
CC(=O)S[C@@H]1CC2=CC(=O)CC[C@]2(C)[C@H]2CC[C@@]3(C)[C@@H](CC[C@@]34CCC(=O)O4)[C@H]12,outcome,[3],inactive
same,outcome,[18],inactive
same,outcome,[4],inactive
same,outcome,[19],inactive
same,outcome,[20],inactive
same,outcome,[16],inactive
same,AC50,[17],127 µM (active)
CCN(CC)C(=O)c1cccc(C)c1,outcome,[3],inactive
same,outcome,[4],inactive
C[C@]12CC[C@@H]3c4ccc(O)cc4C[C@@H](CCCCCCCCCS(=O)CCCC(F)(F)C(F)(F)F)[C@H]3[C@@H]1CC[C@@H]2O (stereo not given in full),outcome,[3],inactive
same,outcome,[19],inactive
same,outcome,[20],inactive
CCCN(CCC)C(=O)SCC,outcome,[3],inactive
same,outcome,[4],inactive
C#C[C@]1(O)CC[C@H]2[C@@H]3CCC4=CC(=O)CC[C@@H]4[C@H]3CC[C@@]21CC,outcome,[3],inactive
same,outcome,[4],inactive
S=C(S)NCCNC(=S)S.[Mn+2].[S-]C([S-])=NCCN=C([S-])[S-].[Zn+2],outcome,[3],inactive
same,outcome,[4],inactive
COCCO,outcome,[3],inactive
c1ccc2[nH]c(-c3cscn3)nc2c1,outcome,[3],inactive
same,outcome,[4],inactive
CCOC(=O)C(C)Oc1ccc(Oc2cnc3cc(Cl)ccc3n2)cc1 (stereo not given),outcome,[3],inactive
CN(C)C(=O)Nc1ccc(Cl)c(Cl)c1,outcome,[3],inactive
same,outcome,[4],inactive
CCCOC(=O)c1ccc(C(=O)OCCC)nc1,outcome,[3],inactive
same,outcome,[18],inactive
same,outcome,[4],inactive
CC(=O)[C@H]1CC[C@H]2[C@@H]3CCC4=CC(=O)CC[C@]4(C)[C@H]3CC[C@]12C,outcome,[3],inactive
same,outcome,[4],inactive
COC(=O)CSc1cc(N=c2sc(=O)n3n2CCCC3)c(F)cc1Cl,outcome,[3],inactive
same,outcome,[18],inactive
